In PubChem BioAssay (NCI):
Compounds without any hit were thinned out: in the full panel of roughly 83,000, 20% have a hit.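 The test compound was applied at a single concentration to cells in 96-well plates for 48 hours, and percent growth was recorded.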 A number with no mark means an inactive call. Calls of active or inactive are those of the source. Rule for the calls: active = growth percent below 10; inactive = the rest.

These compounds were tested on 786-0 renal (assay: NCI-60 one-dose screen, 48 h (100 = growth as untreated, 0 = no growth, -100 = all killed)). Conditions: 10 µM unless noted.
O=[N+]([O-])c1cc(/C=N/Nc2nc(N/N=C/c3ccc(Cl)c([N+](=O)[O-])c3)nc(N3CCCCC3)n2)ccc1Cl gave a growth of 109%. C#Cc1nc(C(C)=O)cs1 showed a growth of 98.6%. Work on O=C1[C@H]2Cc3c([nH]c4ccccc34)[C@@H](c3c(Cl)cccc3Cl)N2C(=O)CN1C1CCN(CC2CCCCC2)CC1 yielded a growth of 83.2%. For O=C1Nc2ccccc2/C1=C/c1ccc(COCC2CO2)n1-c1ccc(O)cc1 (stereo not drawn), the growth was 103%. For CCOc1ccc(NC2=C(Cl)C(=O)c3nc(C)ccc3C2=O)cc1, the growth was 8.39% (active). Compound O=S(=O)(NCCCNc1nccc(-c2[nH]c(-c3ccccc3)nc2-c2ccc(Cl)c(O)c2)n1)c1cccc(F)c1 has a growth of 100%. With CN1CCN(Cc2ccc(NC(=O)c3cncc(C#Cc4cnc5ccc(OCC6(C)COC6)nn45)c3)cc2C(F)(F)F)CC1 the growth was -55.4% (active). COc1cc2c(cc1OC)C(Sc1ccc(F)cc1)c1c(nc(N)c(C#N)c1N)O2 (stereo not drawn) was tested, and the growth was -72.3% (active). For Cc1nc(-c2ccccc2O)ccc1C(=O)N=Nc1c(O)[nH]c2ccc(Br)cc12, the growth was 102%. For COc1cc(-c2nnc(SCc3ccc(O)c4ncccc34)n2-c2ccccc2)cc(OC)c1OC, the growth was 8.31% (active). NS(=O)(=O)c1ccc(-n2cc(CN3CCCCC3)nn2)cc1 gave a growth of 109%. COc1cc(/C=C2\C(=O)Nc3ccccc32)ccc1OCc1ccc(Cl)cc1 gave a growth of 106%. Work on Cc1ccc(-c2nnc(SCc3ccc(O)c4ncccc34)o2)cc1 yielded a growth of 24.5%. COc1ccccc1NCc1cccn1Cc1ccc(F)cc1 gave a growth of 92.8%. With CCN1CCN(Cc2ccc(C(=O)Nc3ccc(C)c(Oc4ccc(-c5[nH]nc6ncnc(N)c56)cc4)c3)cc2C(F)(F)F)CC1 the growth was 69.4%. For CCOC(=O)c1c(NC(=O)c2ccccc2C(F)(F)F)sc2c1CCC(=O)C2, the growth was 104%. CN1CCN(c2ccc(/C=N/n3cnc4oc(-c5ccccc5)cc4c3=N)cc2)CC1 was tested, and the growth was 52.8%. Cn1ccnc1C(=O)/C=C/c1ccc(CNC(=O)c2ccc(S(F)(F)(F)(F)F)cc2)cc1 was tested, and the growth was 13.1%. With COc1ccc(NC2=C(Cl)C(=O)c3nc(C)ccc3C2=O)cc1OC the growth was 99%. CCc1nn2c(C)cc(C)nc2c1Cc1ccc(/C=C/CN2CCN(CCOCCOCCN3CCN(C/C=C/c4ccc(Cc5c(CC)nn6c(C)cc(C)nc56)cc4)CC3)CC2)cc1 was tested, and the growth was -79.3% (active). Work on COc1c(N2CC3CCCNC3C2)c(F)cc2c(=O)c(C(=O)N/N=C/c3c[nH]c4ccccc34)cn(C3CC3)c12 (stereo not drawn) yielded a growth of 95.1%. Work on CC(=O)c1nnn(-c2c(C(=O)n3nc(C)cc3C)sc(=S)n2-c2ccccc2)c1C yielded a growth of 111%. CCCCc1nc(/C=N/Nc2nc(Nc3ccccc3)nc(Nc3ccc(S(N)(=O)=O)cc3)n2)c(Cl)[nH]1 gave a growth of 95.3%. O=C(CNc1nc(-c2cccc([N+](=O)[O-])c2)cs1)Nc1cccc(Cl)c1 showed a growth of 105%. With O=C(CSc1nnc(-c2ccc(Cl)cc2)n1-c1ccccc1)Nc1ccc(Br)cc1 the growth was -83% (active). Cn1ccnc1C(=O)/C=C/c1ccc(NC(=O)c2c(F)c(F)c(F)c(F)c2F)cc1 gave a growth of 101%. With CNC(=O)c1cc(N2CCc3cc(NC(=O)Nc4ccc(Cl)c(C(F)(F)F)c4)ccc32)ccn1 the growth was 49.7%. COc1c(N2CC3CCCNC3C2)c(F)cc2c(=O)c(C(=O)N/N=C/c3ccccc3)cn(C3CC3)c12 (stereo not drawn) gave a growth of 66.6%. Compound C[C@H](CCC(=O)NCc1ccc(C(=O)Nc2ccccc2N)cc1)[C@H]1CC[C@H]2[C@@H]3[C@@H](O)C[C@@H]4C[C@H](O)CC[C@]4(C)[C@H]3CC[C@]12C has a growth of 71.4%. Work on COc1c(N2CC3CCCNC3C2)c(F)cc2c(=O)c(C(=O)N/N=C/c3ccc4c(c3)OCO4)cn(C3CC3)c12 (stereo not drawn) yielded a growth of 50.3%. O=S(=O)(NCCCNc1nccc(-n2cnc3ccccc32)n1)c1ccc(C(F)(F)F)cc1 was tested, and the growth was 91.2%. C=CCn1c(SCC(=O)Nc2ccc(C(=O)/C=C/c3cc(OC)c(OC)c(OC)c3)cc2)nnc1-c1c[nH]c2ccccc12 showed a growth of 23.1%. For Brc1ccccc1/C=N/Nc1nc(N/N=C/c2ccccc2Br)nc(N2CCOCC2)n1, the growth was 61.3%. COc1ccc(-c2cc(-c3ccc(Cl)cc3)c(C#N)c(=O)n2Cc2ccc(C(=O)O)cc2)cc1 showed a growth of 108%. CS(=O)(=O)Nc1cc(-c2ccc3ncc(C#N)c(NCc4cccc(F)c4)c3c2)cnc1Cl showed a growth of 10.8%. COc1ccc(NC(=O)Nc2ccc3c(ccn3C(=O)c3cccc(F)c3)c2)cc1 was tested, and the growth was 58.2%. With O=C(CNc1nc(-c2cccc([N+](=O)[O-])c2)cs1)Nc1cccc([N+](=O)[O-])c1 the growth was -13.6% (active). O=C(/C=C/c1ccc(F)cc1)c1ccc(O)cc1 was tested, and the growth was 95.2%.
